Here are results for seven compounds from ChEMBL document CHEMBL1961873, “Compounds: GSK PKIS; Assays: Nanosyn kinase panel” (2012).

The target of experiment [1] is T1, Tyrosine-protein kinase receptor TYRO3 (Homo sapiens) (UniProt Q06418).
T1 sequence (whole entry): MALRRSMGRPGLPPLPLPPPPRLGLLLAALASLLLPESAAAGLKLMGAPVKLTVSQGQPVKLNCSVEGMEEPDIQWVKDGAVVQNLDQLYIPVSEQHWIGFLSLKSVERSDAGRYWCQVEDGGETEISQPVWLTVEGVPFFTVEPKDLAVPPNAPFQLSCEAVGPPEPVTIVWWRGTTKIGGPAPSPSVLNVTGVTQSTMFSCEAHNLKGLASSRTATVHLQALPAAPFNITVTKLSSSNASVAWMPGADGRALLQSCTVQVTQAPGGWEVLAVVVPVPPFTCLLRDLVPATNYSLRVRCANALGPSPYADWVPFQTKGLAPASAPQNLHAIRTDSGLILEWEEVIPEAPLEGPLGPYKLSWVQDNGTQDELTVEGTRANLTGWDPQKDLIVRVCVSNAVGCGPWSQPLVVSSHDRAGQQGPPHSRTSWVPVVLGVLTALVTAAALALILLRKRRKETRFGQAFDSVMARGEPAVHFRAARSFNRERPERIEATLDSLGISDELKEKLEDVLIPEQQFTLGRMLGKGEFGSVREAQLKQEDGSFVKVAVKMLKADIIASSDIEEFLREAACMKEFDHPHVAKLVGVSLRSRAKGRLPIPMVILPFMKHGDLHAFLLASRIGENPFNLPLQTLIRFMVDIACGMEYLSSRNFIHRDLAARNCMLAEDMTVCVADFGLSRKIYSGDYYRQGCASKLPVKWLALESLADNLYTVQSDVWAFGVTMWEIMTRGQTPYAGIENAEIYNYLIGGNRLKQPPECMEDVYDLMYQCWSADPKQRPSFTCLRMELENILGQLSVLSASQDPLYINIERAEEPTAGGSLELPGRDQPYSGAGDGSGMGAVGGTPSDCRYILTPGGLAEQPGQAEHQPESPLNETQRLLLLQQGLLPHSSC
As to conditions: at 1 µM.

In experiment [2] the target is Tyrosine-protein kinase Yes (Homo sapiens) (UniProt P07947). Particulars: at 0.1 µM.
Tyrosine-protein kinase Yes (Homo sapiens), sequence (P07947 2-543 limits assumed): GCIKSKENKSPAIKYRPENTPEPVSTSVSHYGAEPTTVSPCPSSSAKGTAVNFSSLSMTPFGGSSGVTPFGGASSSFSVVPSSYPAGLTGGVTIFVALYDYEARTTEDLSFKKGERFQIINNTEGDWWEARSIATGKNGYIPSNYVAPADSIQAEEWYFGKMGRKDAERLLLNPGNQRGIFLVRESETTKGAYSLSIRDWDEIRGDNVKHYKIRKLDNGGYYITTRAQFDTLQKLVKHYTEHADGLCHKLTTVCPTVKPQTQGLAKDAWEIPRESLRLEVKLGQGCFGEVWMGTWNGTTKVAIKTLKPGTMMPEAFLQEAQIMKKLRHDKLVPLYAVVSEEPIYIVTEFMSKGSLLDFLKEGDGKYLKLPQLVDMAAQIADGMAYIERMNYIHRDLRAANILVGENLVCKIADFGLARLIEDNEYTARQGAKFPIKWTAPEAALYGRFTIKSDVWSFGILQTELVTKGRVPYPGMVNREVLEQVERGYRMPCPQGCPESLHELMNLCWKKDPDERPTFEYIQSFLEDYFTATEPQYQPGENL
Experiment [3] has the same target. Particulars: at 1 µM.
In experiment [4] the target is T2, Tyrosine-protein kinase ZAP-70 (Homo sapiens) (UniProt P43403).
T2 sequence (whole entry): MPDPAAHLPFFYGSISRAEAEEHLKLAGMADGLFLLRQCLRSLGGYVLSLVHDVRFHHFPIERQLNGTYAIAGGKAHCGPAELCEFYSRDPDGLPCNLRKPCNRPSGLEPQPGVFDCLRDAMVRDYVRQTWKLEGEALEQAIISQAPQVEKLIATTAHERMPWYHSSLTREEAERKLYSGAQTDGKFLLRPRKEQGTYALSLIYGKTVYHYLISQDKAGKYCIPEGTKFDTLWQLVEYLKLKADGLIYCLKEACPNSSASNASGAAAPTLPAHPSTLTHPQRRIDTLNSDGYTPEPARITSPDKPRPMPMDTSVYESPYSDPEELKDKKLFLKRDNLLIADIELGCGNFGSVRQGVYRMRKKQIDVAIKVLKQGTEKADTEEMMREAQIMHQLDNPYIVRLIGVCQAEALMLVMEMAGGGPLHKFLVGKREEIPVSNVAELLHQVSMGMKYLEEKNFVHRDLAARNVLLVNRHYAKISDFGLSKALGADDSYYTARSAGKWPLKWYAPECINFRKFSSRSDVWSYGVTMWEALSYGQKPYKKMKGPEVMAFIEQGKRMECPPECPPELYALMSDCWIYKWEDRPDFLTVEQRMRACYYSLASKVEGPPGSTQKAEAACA
Particulars: at 0.1 µM.

The target of experiment [5] is T2, Tyrosine-protein kinase ZAP-70 (Homo sapiens). As to conditions: at 1 µM.
In experiment [6] the target is Serine/threonine-protein kinase B-raf (Homo sapiens) (UniProt P15056). Particulars: at 0.1 µM.
Serine/threonine-protein kinase B-raf (Homo sapiens), sequence (P15056 whole entry): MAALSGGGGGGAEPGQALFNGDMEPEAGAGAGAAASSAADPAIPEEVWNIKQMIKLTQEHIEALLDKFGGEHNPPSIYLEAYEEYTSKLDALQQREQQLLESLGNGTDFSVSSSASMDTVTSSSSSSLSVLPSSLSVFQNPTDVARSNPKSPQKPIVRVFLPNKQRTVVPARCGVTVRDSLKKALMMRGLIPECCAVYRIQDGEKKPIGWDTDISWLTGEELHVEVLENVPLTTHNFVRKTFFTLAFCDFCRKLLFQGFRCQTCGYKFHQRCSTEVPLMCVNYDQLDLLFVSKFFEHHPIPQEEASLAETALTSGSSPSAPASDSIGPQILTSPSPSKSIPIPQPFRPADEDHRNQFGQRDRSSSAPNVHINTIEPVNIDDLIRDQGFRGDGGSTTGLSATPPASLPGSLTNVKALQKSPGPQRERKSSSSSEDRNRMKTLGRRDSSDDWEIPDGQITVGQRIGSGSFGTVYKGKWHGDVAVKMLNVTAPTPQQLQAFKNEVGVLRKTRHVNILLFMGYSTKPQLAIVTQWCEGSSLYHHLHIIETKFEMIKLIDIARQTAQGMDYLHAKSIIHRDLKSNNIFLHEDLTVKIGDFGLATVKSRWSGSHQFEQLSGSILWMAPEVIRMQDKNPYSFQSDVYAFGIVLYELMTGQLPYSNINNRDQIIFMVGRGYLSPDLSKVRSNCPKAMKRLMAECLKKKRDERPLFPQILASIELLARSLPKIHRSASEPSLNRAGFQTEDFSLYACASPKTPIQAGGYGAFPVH
Experiment [7] has the same target. As to conditions: at 1 µM.
Experiment [8] deals with Serine/threonine-protein kinase B-raf (Homo sapiens), P15056 [V600E]. Particulars: at 0.1 µM.
Serine/threonine-protein kinase B-raf (Homo sapiens), P15056 [V600E], sequence (P15056 whole entry V600E): as the sequence (P15056 whole entry) above, with V600E counted along it
Experiment [9] shares this test system. Particulars: at 1 µM.
The target in experiment [10] is RAF proto-oncogene serine/threonine-protein kinase (Homo sapiens) (UniProt P04049). As to conditions: at 0.1 µM.
RAF proto-oncogene serine/threonine-protein kinase (Homo sapiens), sequence (P04049 whole entry): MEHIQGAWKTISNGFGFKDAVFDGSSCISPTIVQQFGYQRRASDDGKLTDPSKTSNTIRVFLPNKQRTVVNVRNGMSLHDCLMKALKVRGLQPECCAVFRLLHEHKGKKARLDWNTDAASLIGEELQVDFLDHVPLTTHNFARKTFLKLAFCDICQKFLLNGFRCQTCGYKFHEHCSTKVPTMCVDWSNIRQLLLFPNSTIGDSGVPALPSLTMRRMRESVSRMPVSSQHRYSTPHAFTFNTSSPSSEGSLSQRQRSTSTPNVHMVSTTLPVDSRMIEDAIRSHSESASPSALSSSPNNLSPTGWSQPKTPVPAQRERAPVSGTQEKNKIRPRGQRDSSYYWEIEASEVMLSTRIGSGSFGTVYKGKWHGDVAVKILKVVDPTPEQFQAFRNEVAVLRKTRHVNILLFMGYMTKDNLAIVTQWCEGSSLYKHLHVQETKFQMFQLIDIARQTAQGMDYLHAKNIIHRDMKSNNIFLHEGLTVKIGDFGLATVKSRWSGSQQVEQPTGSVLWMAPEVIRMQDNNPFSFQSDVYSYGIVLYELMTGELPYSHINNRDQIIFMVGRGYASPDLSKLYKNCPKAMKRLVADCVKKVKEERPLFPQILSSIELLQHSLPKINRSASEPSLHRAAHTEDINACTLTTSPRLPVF
The target is the same in experiment [11]. Particulars: at 1 µM.
Experiment [12] deals with T3, Interleukin-1 receptor-associated kinase 4 (Homo sapiens) (UniProt Q9NWZ3).
T3 sequence (whole entry): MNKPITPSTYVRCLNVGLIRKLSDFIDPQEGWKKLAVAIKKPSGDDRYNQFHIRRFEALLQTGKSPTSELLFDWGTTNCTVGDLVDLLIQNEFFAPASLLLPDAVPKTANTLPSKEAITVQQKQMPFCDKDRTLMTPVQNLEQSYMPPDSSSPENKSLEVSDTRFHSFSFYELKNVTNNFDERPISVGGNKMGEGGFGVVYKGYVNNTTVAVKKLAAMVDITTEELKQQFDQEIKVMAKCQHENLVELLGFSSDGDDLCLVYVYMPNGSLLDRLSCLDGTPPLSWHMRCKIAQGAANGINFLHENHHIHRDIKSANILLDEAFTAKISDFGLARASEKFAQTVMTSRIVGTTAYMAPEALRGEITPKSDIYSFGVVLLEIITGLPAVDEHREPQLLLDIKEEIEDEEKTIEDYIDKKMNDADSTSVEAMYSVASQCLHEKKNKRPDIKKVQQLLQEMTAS
Particulars: at 0.1 µM.

The target of experiment [13] is T3, Interleukin-1 receptor-associated kinase 4 (Homo sapiens). As to conditions: at 1 µM.
Experiment [14] deals with Leucine-rich repeat serine/threonine-protein kinase 2 (Homo sapiens) (UniProt Q5S007). Particulars: at 0.1 µM.
Leucine-rich repeat serine/threonine-protein kinase 2 (Homo sapiens), sequence (Q5S007 whole entry): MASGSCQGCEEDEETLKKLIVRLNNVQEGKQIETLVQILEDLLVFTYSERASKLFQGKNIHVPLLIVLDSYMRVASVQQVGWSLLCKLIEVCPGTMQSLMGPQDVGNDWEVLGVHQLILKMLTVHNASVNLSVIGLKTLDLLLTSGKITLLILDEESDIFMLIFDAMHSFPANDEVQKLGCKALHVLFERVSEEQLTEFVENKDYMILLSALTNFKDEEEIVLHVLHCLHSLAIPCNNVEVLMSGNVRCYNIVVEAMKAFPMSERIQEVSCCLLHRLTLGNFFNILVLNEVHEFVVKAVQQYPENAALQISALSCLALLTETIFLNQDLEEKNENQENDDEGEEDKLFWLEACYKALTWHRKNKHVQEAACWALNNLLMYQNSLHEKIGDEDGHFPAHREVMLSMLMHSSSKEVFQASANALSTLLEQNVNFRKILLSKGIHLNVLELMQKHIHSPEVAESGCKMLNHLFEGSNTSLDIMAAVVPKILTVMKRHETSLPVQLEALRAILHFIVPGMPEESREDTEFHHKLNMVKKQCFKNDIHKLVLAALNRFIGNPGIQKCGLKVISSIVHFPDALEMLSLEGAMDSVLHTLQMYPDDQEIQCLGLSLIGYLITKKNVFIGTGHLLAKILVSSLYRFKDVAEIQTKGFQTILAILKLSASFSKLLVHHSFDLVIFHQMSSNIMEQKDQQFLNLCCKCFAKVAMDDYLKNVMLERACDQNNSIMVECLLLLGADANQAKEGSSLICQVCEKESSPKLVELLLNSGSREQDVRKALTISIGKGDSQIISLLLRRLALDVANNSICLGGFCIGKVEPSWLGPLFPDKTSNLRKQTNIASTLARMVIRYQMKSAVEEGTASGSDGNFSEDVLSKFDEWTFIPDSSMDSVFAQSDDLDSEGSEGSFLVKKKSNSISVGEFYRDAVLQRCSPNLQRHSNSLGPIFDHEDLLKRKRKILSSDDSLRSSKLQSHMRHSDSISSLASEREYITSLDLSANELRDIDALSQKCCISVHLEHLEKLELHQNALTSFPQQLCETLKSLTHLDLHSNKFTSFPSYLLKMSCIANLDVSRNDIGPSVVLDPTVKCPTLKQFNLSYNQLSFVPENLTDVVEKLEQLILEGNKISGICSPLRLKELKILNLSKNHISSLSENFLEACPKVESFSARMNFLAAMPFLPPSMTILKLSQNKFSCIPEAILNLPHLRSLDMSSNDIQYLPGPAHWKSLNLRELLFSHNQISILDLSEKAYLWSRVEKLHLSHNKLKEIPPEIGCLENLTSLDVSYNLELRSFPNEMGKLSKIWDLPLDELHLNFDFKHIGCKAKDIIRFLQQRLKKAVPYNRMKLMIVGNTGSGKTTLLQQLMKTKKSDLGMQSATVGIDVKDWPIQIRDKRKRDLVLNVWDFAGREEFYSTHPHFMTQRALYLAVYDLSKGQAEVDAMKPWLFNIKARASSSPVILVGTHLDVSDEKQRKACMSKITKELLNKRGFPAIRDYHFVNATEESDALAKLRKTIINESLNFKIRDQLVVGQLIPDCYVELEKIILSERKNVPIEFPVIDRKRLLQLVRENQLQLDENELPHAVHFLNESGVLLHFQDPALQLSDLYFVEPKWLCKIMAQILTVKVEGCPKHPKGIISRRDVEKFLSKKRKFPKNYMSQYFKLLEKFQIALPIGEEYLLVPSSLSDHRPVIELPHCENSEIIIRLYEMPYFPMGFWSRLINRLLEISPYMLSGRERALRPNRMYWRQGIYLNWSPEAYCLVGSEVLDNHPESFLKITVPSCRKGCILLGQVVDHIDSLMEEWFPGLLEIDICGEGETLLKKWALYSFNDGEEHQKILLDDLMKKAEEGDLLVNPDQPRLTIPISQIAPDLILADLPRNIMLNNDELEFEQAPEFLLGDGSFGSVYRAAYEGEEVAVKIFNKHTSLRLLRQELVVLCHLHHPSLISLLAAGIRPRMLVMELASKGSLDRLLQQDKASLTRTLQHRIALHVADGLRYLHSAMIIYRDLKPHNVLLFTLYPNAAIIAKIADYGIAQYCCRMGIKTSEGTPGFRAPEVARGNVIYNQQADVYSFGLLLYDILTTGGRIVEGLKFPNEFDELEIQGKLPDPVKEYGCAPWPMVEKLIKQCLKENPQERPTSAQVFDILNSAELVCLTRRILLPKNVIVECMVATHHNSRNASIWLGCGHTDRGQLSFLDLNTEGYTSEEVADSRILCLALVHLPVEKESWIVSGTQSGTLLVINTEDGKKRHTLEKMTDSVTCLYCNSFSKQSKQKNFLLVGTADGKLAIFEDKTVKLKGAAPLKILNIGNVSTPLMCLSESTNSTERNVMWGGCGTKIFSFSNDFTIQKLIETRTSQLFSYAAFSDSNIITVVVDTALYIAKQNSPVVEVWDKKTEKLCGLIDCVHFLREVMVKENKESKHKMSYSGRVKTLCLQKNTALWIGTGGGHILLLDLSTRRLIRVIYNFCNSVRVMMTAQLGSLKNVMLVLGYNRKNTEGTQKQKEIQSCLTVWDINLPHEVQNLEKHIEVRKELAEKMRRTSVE
The target is the same in experiment [15]. As to conditions: at 1 µM.
The test system of experiment [16] is Leucine-rich repeat serine/threonine-protein kinase 2 (Homo sapiens), Q5S007 [G2019S]. Particulars: at 0.1 µM.
Leucine-rich repeat serine/threonine-protein kinase 2 (Homo sapiens), Q5S007 [G2019S], sequence (Q5S007 whole entry G2019S): as the sequence (Q5S007 whole entry) above, with G2019S counted along it
For experiment [17] the test system is unchanged. Particulars: at 1 µM.

Take `Fc1cccc(COc2ccc(Nc3ncnc4sc(-c5cccs5)cc34)cc2Cl)c1`: the inhibition (in general, the relative decrease from the control value, in per cent) is 1.15% in experiment [1]; 0.57% in experiment [2]; 1.28% in [3]; -1.83% in experiment [4]; 1.54% in experiment [5]; 1.35% in [6]. For the same compound, the inhibition in [7] is 2.73%; in experiment [8], 1.62%; in experiment [9], 1.65%; in experiment [10], 1.45%; in experiment [11] it was -2.15%; in experiment [12] it was 0.39%. The inhibition was found to be 1.34% in [13]; 1.83% in experiment [14]; 4.84% in [15]; 3.4% in [16]; 6.24% in experiment [17].
`Cc1nn(C)c2cc(N(C)c3ccnc(Nc4cccc(S(N)(=O)=O)c4)n3)ccc12`: the inhibition in experiment [1] was 29.9%; in [2] it was 9.9%; in experiment [3], 45.6%; in experiment [4] it was -2.66%; in experiment [5] it was 16%; in experiment [6] it was 4.26%. Moreover, the inhibition in experiment [7] was 7.71%; in experiment [8] it was 4.01%; in experiment [9], 6.87%; in experiment [10] it was -2.36%; in experiment [11] it was 3.83%; in [12], 2.51%. In addition, the inhibition in [13] is 6.18%; in experiment [14] it was 1.65%; in experiment [15], 7%; in experiment [16], 4.07%; in experiment [17] it was 12.3%.
Take `COc1cc2ncn(-c3cc(OCc4ccccc4C(F)(F)F)c(C(N)=O)s3)c2cc1OC`: the inhibition was 10.3% in experiment [1]; 1.77% in experiment [2]; 7.91% in experiment [3]; -2.01% in [4]; -1.32% in experiment [5]; 5.82% in experiment [6]. The inhibition in [7] was 4.85%; in experiment [8], 3.47%; in experiment [9], 3.52%; in experiment [10] it was 1.99%; in [11], -0.64%; in experiment [12], 1.2%. Further, the inhibition in [13] was determined as 1.85%; in experiment [14], 1.63%; in experiment [15], 16.1%; in experiment [16], 5.35%; in experiment [17], 40.1%.
With `O=C1Nc2ccc(C(=O)c3ccco3)cc2C1=Cc1cc(Cl)c(O)c(Cl)c1`, the inhibition worked out at 8.57% in experiment [1]; 2.58% in experiment [2]; 15.8% in [3]; 2.14% in experiment [4]; 3.97% in experiment [5]; 11.8% in experiment [6]. Moreover, the inhibition in experiment [7] stood at 26.7%; in [8], 12.5%; in experiment [9] it was 27.4%; in experiment [10], 2.35%; in [11], 48.6%; in experiment [12], 3.84%. Besides, the inhibition in experiment [13] is 5.2%; in [14], 22.8%; in experiment [15], 24%; in experiment [16], 61.1%; in [17], 63.9%.
Consider `COc1ccc(-c2ccncc2)cc1C(N)=O`, for which the inhibition was 0.74% in experiment [1]; -1.44% in [2]; 3.66% in experiment [3]; -0.9% in [4]; 1.01% in experiment [5]; 6.32% in [6]. Besides, the inhibition was 8.48% in experiment [7]; 5.07% in experiment [8]; 5.66% in experiment [9]; 1.23% in [10]; -2.86% in experiment [11]; 1.8% in [12]. In addition, the inhibition worked out at 2.34% in experiment [13]; 2.67% in [14]; 5.73% in [15]; 4.45% in [16]; 9.13% in experiment [17].
As for `CCc1cccc(NC(=O)Nc2ccc(Oc3ccc4nc(NC(=O)OC)[nH]c4c3)cc2)c1`, the inhibition in [1] was 21.4%; in experiment [2] it was 0.83%; in experiment [3] it was -1.93%; in experiment [4], 0.4%; in experiment [5] it was -1.32%; in experiment [6] it was 9.12%. Also, the inhibition was 12.2% in [7]; 9.23% in [8]; 13.8% in [9]; -5.43% in experiment [10]; 4.58% in [11]; 0.53% in experiment [12]. The inhibition in experiment [13] came out at 1.04%; in experiment [14], 9.23%; in experiment [15], 8.78%; in experiment [16], 5.51%; in experiment [17], 8.2%.
`COC(=O)Nc1nc2cc(Oc3ccc(NC(=O)Nc4cccc(C(=O)O)c4)cc3)ccc2[nH]1`: the inhibition in experiment [1] was 3.17%; in [2], 0%; in experiment [3], 2.43%; in [4] it was -4.68%; in experiment [5], -4.2%; in experiment [6], -0.5%. For the same compound, the inhibition is -1.69% in experiment [7]; -0.53% in experiment [8]; -0.73% in [9]; -0.09% in experiment [10]; 0.7% in experiment [11]; 1.45% in [12]. Further, the inhibition is 0.26% in [13]; -4.47% in experiment [14]; 4.49% in experiment [15]; -2.68% in experiment [16]; 3.07% in [17].
